Screening data deposited in PubChem by National Center for Advancing Translational Sciences (NCATS).
Shown is part of a subset that was picked to be rich in hits.
GFP derepression – epigenetic GFP locus derepression in mouse cells. Potency, µM (titrated, usually from 46.1 µM). AID 597. hit rate 0.09% among 68,000. mouse C127i GFP locus derepression, cytometry, 30 h
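Murine C127i mammary cells carrying a silenced, stably integrated CMV-driven GFP reporter were treated with compound for 30 hours at 37 C. After PBS washes, GFP-positive cells were counted by laser-scanning microplate cytometry.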
IkB sig inh – inhibitors of IkB signaling in ABC-DLBCL cells. hit rate 0.04% among 110,000. ABC-DLBCL IkBa-CBG/CBR dual luciferase ratio, 4 h; response scale: scaled: untreated 0%, proteasome inhibitor 100%. AID 445. Potency, µM (highest dose often 57.1 µM); active = well fitted curve in the direction sought with a large enough effect in the signal ratio, not every such curve was filed as active; inconclusive = small, poorly fitted or top-dose-only effect, or a change in a side signal; the % refers to the signal ratio;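 note: the direction sought is a rising ratio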
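Curves were fitted separately to fusion (green), unfused (red) and ratio luminescence, then classed by r2, magnitude and activity. Cells: OCI-Ly3, 4 h compound plus doxycycline at 37C; 10 uM MG-132 defined full response.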
CRE-bla Fsk – alters forskolin-stimulated CRE reporter signaling in CHO cells. Potency, µM (titrated, usually from 38.2 µM), hits mostly activators. CHO CRE-bla reporter (cAMP response element driving beta-lactamase), forskolin EC10, beta-lactamase ratio. hit rate 2.5% among 71,000. AID 662; active = well fitted activation curve with a large enough effect in the signal ratio, with a control signal flat, not every such curve was filed as active; inconclusive = small, poorly fitted or top-dose-only effect, or effect the other way, or a change in a side signal; the % refers to the signal ratio
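Cells were plated overnight at 37 °C, exposed to compound titrations plus EC10 NKH 477 for 3 h, then given CCF4 dye for 2 h at room temperature. Blue/green (460/530 nm) ratio was converted to %Activity and AC50 values calculated.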
Imprint erasure – inducers of genomic imprint erasure in mouse ES cells | AID 1948 | mouse ES Peg3-LacZ reporter, beta-gal luminescence, 40 h | hit rate 0.02% among 110,000 | Potency, µM (top dose mostly 60.7 µM), usual class: activators
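Gelatin-coated wells received 300 freshly trypsinized female ES cells with a Peg3LacZ-Neo reporter on the maternal allele, then incubated 40 hours at 37C. BetaGlo was added for 5 minutes at room temperature before a single luminescence read.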
HBB splice mod – modulators of hemoglobin beta chain splicing; HBB splicing reporter cell assay, activation; EGFP reporter with mutant IVS2-654 intron; response scale: normalised to 500 nM splice-correcting PNA; Potency, µM (top dose mostly 46.1 µM), most hits filed as activators; hit rate 0.06% among 65,000; AID 925
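Compounds were applied for 2 days to HeLa EGFP-654 cells, 500/well in Optimem with 2% FCS. The reporter's EGFP is disrupted by mis-splicing of beta-globin intron IVS2-654. Readout: summed well GFP fluorescence from 488 nm laser scanning; reference was 500 nM antisense […] 654 PNA.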
A number is an active result; . = inactive; ? = inconclusive; / = not tested or not shown; [ ] = another dose, or the depositor's remark. Unless noted, calls come from the whole dose curve; as a rule, active = well fitted curve in the direction sought with a large enough effect; inconclusive = small, poorly fitted or top-dose-only effect, or another doubt; inactive = no such curve, though single readings can be large; an effect the other way counts as inactive or inconclusive.

SMILES | GFP derepression | IkB sig inh | CRE-bla Fsk | Imprint erasure | HBB splice mod
COc1ccc(-c2nnc3ccc(SC(C(C)=O)C(C)=O)nn23)cc1OC | . | . | 6.3µM | . | .
COc1ccccc1CNc1ccnc(-c2ccc(N(C)C)cc2)n1 | .[9.22 µM] | .[11.4 µM] | 13µM | . | .
COc1cc(-c2nnc(SCC(=O)N3CCCC3)o2)cc(OC)c1OC | . | . | ? | . | .
COc1ncc2nc(C)c(=O)n(Cc3cccs3)c2n1 | .[9.22 µM] | .[11.4 µM] | 12.6µM | / | .
COc1cc(-c2nnc(COc3ccc4ccccc4c3)o2)cc(OC)c1OC | ? | ? | 0.126µM | . | .[0.0738 µM]
c1ccc2c(N3CCOCC3)nc(-c3ccoc3)nc2c1 | .[9.22 µM] | .[11.4 µM] | 5µM | ? | .
CCOC(=O)CNC(=O)N1CCN(S(=O)(=O)c2ccc3c(ccn3C)c2)CC1 | / | . | / | .[10.9 µM] | /
CCOC(=O)c1[nH]c(C)c(C(=O)OCCN2C(=O)c3ccccc3C2=O)c1C | . | . | 2.51µM | . | .
CCNc1ncc2nc(-c3cccc(C#N)c3)c(=O)n(C)c2n1 | .[9.22 µM] | .[11.4 µM] | 2µM | / | .
Cc1ccc(C)c(CSc2nc3c([nH]c4ccccc43)c(=O)n2C)c1 | / | . | / | .[10.9 µM] | /
COCCN(CCOC)Cc1c(O)ccc2c3c(c(=O)oc12)CCC3 | . | . | 13µM | . | .
Cc1sc2ncn(CC(=O)N3CCN(c4ccccc4)CC3)c(=O)c2c1S(=O)(=O)N1CCC(C)CC1 | / | ? | / | .[10.9 µM] | /
COc1cc(C2C3=C(Nc4ncnn42)c2ccccc2CC3)cc(OC)c1OC (centres undefined) | . | . | 0.5µM | . | .
CCC(CC)COC(=O)C(C#N)c1nc2ccccc2nc1N1CCOCC1 (centres undefined) | . | . | 2µM | . | .
c1ccc(-c2nnc(CSc3nnc(-c4cccs4)o3)o2)cc1 | . | ? | ? | . | .
COc1ccc(Cl)cc1NC(=O)CN(c1cccc(C)c1C)S(C)(=O)=O | / | ? | / | .[10.9 µM] | /
Cc1nnc(Sc2nc(Sc3nnc(C)s3)nc(N3CCN(C)CC3)n2)s1 | . | 7.94µM | . | . | /
CC1=C(C(=O)OCc2ccccc2)C(c2ccc([N+](=O)[O-])cc2)NC(=O)N1CCCCCC(=O)O (centres undefined) | / | / | 10µM | . | .
CCC(=O)N1c2ccccc2CC1C(=O)NCCN1CCN(c2cc(Cl)ccc2C)CC1 (centres undefined) | / | ? | / | .[10.9 µM] | /
O=c1c(-c2cc(F)cc(F)c2)nc2cnc(N3CCNCC3)nc2n1C1CC1 | .[9.22 µM] | .[11.4 µM] | ? | . | .
Cn1c(=O)[nH]c(=O)c2c1nc(CN1CCN(c3cccc(Cl)c3)CC1)n2CCN1CCOCC1 | . | . | . | . | .
CCC(C(=O)NC1CCC(C)CC1)n1nc(C)c2sc3ccccc3c2c1=O (centres undefined) | / | ? | / | .[10.9 µM] | /
Cn1cc(S(=O)(=O)N2CCCCCC2)cc1C(=O)N1CCN(c2cccc(C(F)(F)F)c2)CC1 | / | ? | / | .[10.9 µM] | /
CCOc1ccc(NC(=O)c2c(NC(=O)Cc3ccccc3)sc3c2CCCC3)cc1 | / | . | / | .[10.9 µM] | /
C=CCN1C(=O)/C(=C2/Sc3ccccc3N2CCCS(=O)(=O)O)SC1=S | . | . | . | . | .
SMILES | GFP derepression | IkB sig inh | CRE-bla Fsk | Imprint erasure | HBB splice mod
COc1ccccc1NC(=O)c1cc2ccc(O)cc2o/c1=N\O | . | ? | 10µM | . | .
COc1ccc(Cn2c(SCc3ccc(C(=O)NCc4cccs4)cc3)nc3ccncc32)cc1 | / | ? | / | .[10.9 µM] | /
CCn1c2ccccc2c2nc3cc(S(=O)(=O)N4CCOCC4)ccc3nc21 | . | ? | 2µM | . | .
COc1cc(Cn2c(N)c(C#N)c3nc4ccccc4nc32)cc(OC)c1 | . | . | 13µM | . | .[1.84 µM]
Cn1c(=O)[nH]c(=O)c2c1nc(CN1CCN(c3cccc(Cl)c3)CC1)n2CCCc1ccccc1 | / | . | 7.9µM | . | .
N#CC(C(=O)OC1CCCCC1)c1nc2ccccc2nc1N1CCOCC1 (centres undefined) | . | . | ? | . | .
N#CC(C(=O)NC1CCCCC1)c1nc2ccccc2nc1N1CCCCC1 (centres undefined) | . | . | . | . | .
Cc1cc(C)n2c(Nc3cccc(C(F)(F)F)c3)c(-c3ccsc3)nc2n1 | / | ? | / | .[10.9 µM] | /
COc1ccc(N2CCN(Cc3nc4c(c(=O)[nH]c(=O)n4C)n3CCCc3ccccc3)CC2)cc1 | . | . | 10µM | . | .
CC(C)CCn1c(SCC#N)nc2c(sc3ccccc32)c1=O | . | . | 0.4µM | . | .
CCOc1ccccc1NC(=O)Cn1cnc2c(nnn2-c2cccc(OC)c2)c1=O | / | . | 13µM | . | .
COCCN1C(=O)c2[nH]nc(-c3ccccc3O)c2C1c1ccc(Cl)c(Cl)c1 (centres undefined) | / | ? | / | .[10.9 µM] | /
CCOc1ccccc1NC(=O)Cc1csc(COc2cccc(C)c2)n1 | / | . | / | .[10.9 µM] | /
COc1ccccc1NC(=O)c1ccccc1NS(C)(=O)=O | . | . | 2µM | . | .
COc1ccc(CNc2nc3nc(C)c(Cl)c(C)n3n2)cc1OC | . | . | 13µM | . | .
CCS(=O)(=O)N1CCc2cc(C(=O)N3CCN(c4ccc(OC)cc4)CC3)ccc21 | / | ? | / | .[10.9 µM] | /
CC[C@H](C)[C@@H]1O[C@]2(CC[C@@H]1C)C[C@H]1C[C@H](CC=C(C)[C@@H](O[C@H]3C[C@H](OC)[C@H](O[C@H]4C[C@H](OC)[C@H](O)[C@H](C)O4)[C@H](C)O3)[C@@H](C)C=CC=C3CO[C@@H]4[C@@H](O)C(C)=C[C@H](C(=O)O1)[C@@]34O)O2 | . | . | ? | / | .
CCNc1ncc2nc(-c3cccc(C#N)c3)c(=O)n(Cc3cccc(OC)c3)c2n1 | .[9.22 µM] | .[11.4 µM] | 0.32µM | ? | .
COc1cccc2[nH]c3c(N4CCN(Cc5ccc6c(c5)OCO6)CC4)ncnc3c12 | . | ? | . | . | .[0.369 µM]
CC[C@H](C)C(=O)O[C@@H]1CCC=C2C=C[C@H](C)[C@@H](CC[C@H]3C[C@@H](O)CC(=O)O3)[C@H]21 | . | . | . | / | .
COCCNC(=O)C(C#N)c1nc2ccccc2nc1N1CCCCCC1 (centres undefined) | . | ? | 10µM | . | .
CCOc1ccccc1NC(=O)c1ccccc1NS(C)(=O)=O | . | . | . | . | .
Cc1cc(C)c(NC(=O)Cn2c(=O)n(CCc3ccccc3)c(=O)c3ccccc32)c(C)c1 | / | . | / | .[10.9 µM] | /
Cc1cc(N2CCOCC2)nc(SCC(=O)c2ccc(Cl)cc2)n1 | . | . | 10µM | . | .
O=c1[nH]c(SCCOc2ccccc2)nc2ccccc12 | . | . | ? | . | .
SMILES | GFP derepression | IkB sig inh | CRE-bla Fsk | Imprint erasure | HBB splice mod
Nc1ccc2oc(Cc3ccc(Cl)cc3)nc2c1 | / | ? | / | .[10.9 µM] | /
O=c1c2ccccc2ncn1Cc1ccco1 | . | / | / | / | /
CCc1noc(-c2ccc(NC(C)c3ccccc3)c([N+](=O)[O-])c2)n1 (centres undefined) | / | . | / | .[10.9 µM] | /
O=c1c2ccccc2nc(-c2ccccc2)n1CCN1CCOCC1 | . | . | . | . | .
Nc1c(C(=O)NCCN2CCOCC2)c2nc3ccccc3nc2n1-c1ccc2c(c1)OCO2 | . | . | . | . | .
O=C(NC1CCCCC1)c1cc2nc3c(c(C(F)(F)F)n2n1)CCCC3 | . | . | 13µM | . | .
